The panel holds about 83,000 compounds, 20% with a hit somewhere; the sample as a whole holds those more often.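 In brief: 96-well plates, 48 h treatment, single concentration, percent growth endpoint.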 Activity calls are given as the source filed them. Rule for the calls: active = growth percent below 10; inactive = the rest.
How the values were obtained:
Test in all cases: NCI-60 one-dose screen, 48 h (100 = growth as untreated, 0 = no growth, -100 = all killed)
Conditions in all cases: 10 µM unless noted
[1] = tested on: T-47D breast
[2] = tested on: BT-549 breast
[3] = tested on: MDA-MB-435 melanoma
[4] = tested on: SW-620 colon
[5] = tested on: MCF7 breast
[6] = tested on: HCT-116 colon
[7] = tested on: HCC-2998 colon
[8] = tested on: KM12 colon

Measured: growth

COc1ccccc1C(OC(C)=O)OC(C)=O
inactive: [1] 95.3% | [2] 102% | [3] 104% | [4] 108% | [5] 90.9% | [6] 95.7% | [7] 105% | [8] 105%

CCC1S/C(=N\N=C(/C)c2cccs2)N(c2ccccc2)C1=O (stereo not given)
inactive: [1] 90.6% | [2] 112% | [3] 117% | [4] 96.1% | [5] 84.5% | [6] 90.2% | [7] 121% | [8] 115%

O=C(NCCNc1nccc(-c2c(-c3cccc(O)c3)nc3sccn23)n1)c1ccccc1
inactive: [1] 58.6% | [2] 61.4% | [3] 24% | [4] 78.2% | [5] 38.1% | [6] 42.5% | [7] 97.8% | [8] 75.9%

Nc1nccc2c1ccn2-c1ccc(NC(=O)c2ccc(N3CCOCC3)c(C(F)(F)F)c2)cc1
inactive: [1] 39% | [2] 26.5% | [7] 39.1%
active: [3] -8.07% | [4] -32.8% | [5] -18.2% | [6] 4.53% | [8] -41.4%

OCc1cnccc1NC12CC3CC(CC(C3)C1)C2
inactive: [1] 89.4% | [2] 110% | [3] 105% | [4] 103% | [5] 101% | [6] 99.6% | [7] 105% | [8] 103%

C=C1C(=O)O[C@H]2[C@H]1CC/C(COC(=O)c1ccc3ccccc3c1)=C\CC[C@@]1(C)O[C@@H]21
inactive: [7] 42% | [8] 32.8%
active: [1] -55.2% | [2] -55.2% | [3] -73.8% | [4] -37.9% | [5] -36.1% | [6] -90.6%

CC(=O)c1cc2c(N)c(C(=O)Nc3cccc(Cl)c3)sc2nc1C
inactive: [1] 83.6% | [2] 75.5% | [4] 98.2% | [5] 74% | [6] 102% | [7] 85.3% | [8] 84.1%
active: [3] 2.38%

COc1ccc(/C=N/C2=NNC(C)(c3ccccc3O)N2C(Cc2c[nH]c3ccccc23)C(=O)O)cc1 (stereo not given)
active: [3] 3.69%
inactive: [1] 12.9% | [2] 21.6% | [4] 17.2% | [5] 13.1% | [6] 10.8% | [7] 47.7% | [8] 13.1%

CCc1c(C)c2cc3nc(NCc4ccccc4)oc3c(C)c2oc1=O
inactive: [1] 47.2% | [2] 32.6% | [3] 47.7% | [4] 95.8% | [5] 73.1% | [6] 57.2% | [7] 79.6% | [8] 83.5%

O=C(NCCNc1nccc(-c2c(-c3cccc(O)c3)nc3sccn23)n1)Nc1cccc(C(F)(F)F)c1
inactive: [1] 63.8% | [2] 41.1% | [4] 30.3% | [5] 55.6% | [6] 56.8% | [7] 23% | [8] 14%
active: [3] -3.01%

Cc1cc(-c2ccccc2)nc2ccccc12
inactive: [1] 99.4% | [2] 108% | [3] 109% | [4] 102% | [5] 65.1% | [6] 99.7% | [7] 106% | [8] 106%

Cc1nc(N)nc(SCc2ccccc2)c1Br
inactive: [1] 65.2% | [2] 76.4% | [3] 111% | [4] 104% | [5] 79.8% | [6] 89% | [7] 117% | [8] 98.6%

CCN(CC)CCNC(=O)c1c(C)[nH]c(/C=C2\C(=O)Nc3cc(NC(=O)NC(=O)c4ccc(OC)cc4F)ccc32)c1C
inactive: [1] 104% | [2] 104% | [3] 110% | [4] 94.9% | [5] 58.3% | [6] 64.7% | [7] 100% | [8] 51.5%

Nc1c(C(=O)O)[nH]c(=O)[nH]c1=O
inactive: [1] 104% | [2] 107% | [3] 108% | [4] 108% | [5] 95.6% | [6] 96.8% | [7] 105% | [8] 106%

C[C@]12O[C@H]1[C@H](O)c1c(cc(O)c3c1C(=O)c1cccc(O)c1-3)C2=O
inactive: [1] 100% | [2] 95.5% | [3] 104% | [4] 113% | [5] 97.9% | [6] 93.4% | [7] 112% | [8] 103%

Cc1cn(-c2cc(C(=O)Nc3cccc(-n4ccc5c(NC(=O)c6ccccc6)nccc54)c3)cc(C(F)(F)F)c2)cn1
inactive: [1] 62.5% | [2] 27.9% | [4] 13.4% | [7] 12.7%
active: [3] -14.9% | [5] 7.18% | [6] -78.6% | [8] -25.6%

COC(=O)c1ccc(NC(N)=NCC(C)(C)COc2ccc(C(F)(F)F)cc2)nc1
active: [5] 8.58% | [6] 0.764% | [7] 2.3%
inactive: [1] 28.7% | [2] 66.5% | [3] 58.3% | [4] 27.3% | [8] 46.7%

FC(F)(F)c1cccc([Si](F)(c2cccc(C(F)(F)F)c2)c2cccc(C(F)(F)F)c2)c1
inactive: [1] 40.4% | [2] 64.5% | [3] 95% | [4] 82% | [5] 67.1% | [6] 15.6% | [7] 99% | [8] 74.8%

COc1cccc(-c2nc3sccn3c2-c2ccnc(NCCNC(=O)Nc3cccc(C(F)(F)F)c3)n2)c1
inactive: [1] 42.9% | [2] 71.9% | [3] 21.5% | [4] 88.9% | [5] 54.8% | [6] 44.6% | [7] 40.8% | [8] 33.5%

O=C(CSc1nnc(-c2ccc(Cl)cc2)o1)Nc1ccc(C(=O)/C=C/c2ccccc2)cc1
inactive: [1] 107% | [2] 99.8% | [3] 91.4% | [4] 101% | [5] 53.1% | [6] 65.7% | [7] 106% | [8] 100%

N#Cc1c2c(c(N)[nH]c1=O)C(=O)NC2(O)c1ccccc1 (stereo not given)
inactive: [1] 103% | [2] 105% | [3] 109% | [4] 111% | [5] 99.6% | [6] 104% | [7] 101% | [8] 102%

O=S(c1ccccc1)c1ccc2nnnn2n1 (stereo not given)
inactive: [1] 91.7% | [2] 98.1% | [3] 108% | [4] 59.9% | [5] 86.3% | [6] 60.7% | [7] 113% | [8] 98.2%

O=C1COc2ccccc2C(=O)N1CCCCN1CCCCC1
inactive: [1] 51.3% | [2] 78.7% | [3] 104% | [4] 84.6% | [5] 79.6% | [6] 57.8% | [7] 109% | [8] 90.2%

COc1ccc(C2=NN(C(=O)COc3ccc(Cl)cc3)C(O)(c3cc(F)c(Cl)cc3Cl)C2)cc1 (stereo not given)
inactive: [1] 95.3% | [2] 115% | [3] 91.7% | [4] 100% | [5] 96.3% | [6] 86.4% | [7] 104% | [8] 89.1%

CC(C)(C)OC(=O)N1CC(Cn2cc(C(F)(F)F)c3c(Cl)ncnc32)C1
inactive: [1] 42.6%
active: [2] -91.1% | [3] -83.4% | [4] -37.6% | [5] -32.7% | [6] -84.5% | [7] -89.2% | [8] -50.4%

C/C(=N/NC(=O)Cn1c2ccccc2c2ccncc21)c1cccs1
inactive: [1] 96.4% | [2] 104% | [3] 110% | [4] 103% | [5] 102% | [6] 100% | [7] 96.9% | [8] 101%

NC(=S)NNC1CCCCC1
inactive: [1] 80% | [2] 88.4% | [3] 106% | [4] 99.7% | [5] 88.8% | [6] 91.8% | [7] 100% | [8] 99.9%

CCCOC(=O)c1ccc([N+](=O)[O-])o1
inactive: [1] 114% | [2] 127% | [3] 107% | [4] 97.2% | [5] 94.2% | [6] 105% | [7] 121% | [8] 101%

Cc1cc(N2CCOCC2)nc(N(CCNc2ccnc3cc(Cl)ccc23)Cc2ccco2)n1
active: [1] -6.08%
inactive: [2] 30.2% | [3] 26.6% | [4] 50.5% | [5] 40.6% | [6] 14.5% | [7] 62.9% | [8] 44.8%

CC(Cc1cccc(C(F)(F)F)c1)NCCOC(=O)c1ccccc1 (stereo not given)
inactive: [1] 105% | [2] 109% | [3] 102% | [4] 103% | [5] 106% | [6] 100% | [7] 109% | [8] 114%

From PubChem BioAssay (NCI)
